Data from PubChem BioAssay (Tox21).
Several values for one entry are separate records, joined by “and”; a condition that tells them apart may be missing. Identical values can stand only once. Records with an inconclusive call do not appear. Entries that show only a call come without a potency. Activity calls are given as the source filed them. Unless noted, the call rests on the fitted dose curve.

Assay: qHTS assay to identify small molecule agonists of the hypoxia (HIF-1) signaling pathway (AID 1224846; active means well fitted activation curve with a large enough effect in the signal ratio in the repeat runs, not every such curve was filed as active; the % refers to the signal ratio)
Details: HRE-bla ME-180 cells, beta-lactamase ratio, 17 h; series mostly up to 76.8 µM
In short: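 A low-serum medium (0.5% dialyzed FBS) holding 2,000 HRE-bla ME-180 cells per well is preincubated for 5 hrs, dosed with compounds by pintool, and kept a further 17 hrs at 37C, 5% CO2 before CCF4-AM FRET detection of beta-lactamase.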
Potency means the concentration at half of the fitted maximal effect.

| Compound | Potency |
| --- | --- |
| CCOc1ccccc1C(N)=O | inactive |
| C/C=C/c1ccc(OCC)c(O)c1 | inactive |
| Nc1nc(=S)c2[nH]cnc2[nH]1 | inactive |
| O=c1n(CC2CO2)c(=O)n(CC2CO2)c(=O)n1CC1CO1 (stereo unspecified) | inactive |
| CCc1ccc(C(c2ccc(CC)cc2)C(Cl)Cl)cc1 | inactive |
| CCC[C@H](N[C@@H](C)C(=O)N1[C@H](C(=O)O)C[C@@H]2CCCC[C@@H]21)C(=O)OCC | inactive |
| O=C1Nc2ccccc2C1(c1ccc(O)cc1)c1ccc(O)cc1 | inactive |
| CC[C@]1(O)C[C@@H]2CN(CCc3c([nH]c4ccccc34)[C@@](C(=O)OC)(c3cc4c(cc3OC)N(C)[C@H]3[C@@](O)(C(=O)OC)[C@H](OC(C)=O)[C@]5(CC)C=CCN6CC[C@]43[C@@H]65)C2)C1 | inactive |
| CCCCCCC(O)CCCCCCCCCCC(=O)O (stereo unspecified) | inactive |
| CCN(CC)c1ccc2c(C)cc(=O)oc2c1 | 44 µM (active) and 43.6 µM (active) |
| NCCO | inactive |
| CC(=O)OCCOCCOCCOC(C)=O | inactive |
| O=C(O)c1cccc(C(=O)O)c1 | inactive |
| C=C(C)C1CC=C(C)C(OC(C)=O)C1 (stereo unspecified) | inactive |
| O=C(Oc1ccccc1)c1ccccc1O | inactive |
| CCC(=O)/C=C/C1C(C)=CCCC1(C)C (stereo unspecified) | inactive |
| CC(C)(C)NC(=O)[C@@H]1CN(Cc2cccnc2)CCN1C[C@@H](O)C[C@@H](Cc1ccccc1)C(=O)N[C@H]1c2ccccc2C[C@H]1O | inactive |
| COC(=O)/C=C/c1ccccc1 | inactive |
| CC(C)(C)NCC(O)c1cc(O)cc(O)c1 (stereo unspecified) | inactive |

| Compound | Potency |
| --- | --- |
| Cc1ccnc2c1NC(=O)c1cccnc1N2C1CC1 | inactive |
| NC(=Nc1ccccc1)Nc1ccccc1 | inactive |
| CC(=O)OCC1=C(C(=O)O)N2C(=O)[C@@H](NC(=O)Cc3cccs3)[C@H]2SC1 | inactive |
| COC(=O)c1cccc(C(=O)OC)c1 | inactive |
| Cc1cccc(O)c1C | inactive |
| CC(=O)Nc1ccc(C(=O)CCl)cc1 | inactive |
| OCCN1CCNCC1 | inactive |
| [Cl][In]([Cl])[Cl] | inactive |
| O | inactive |
| C=C(C)C(=O)O | inactive |
| O=C(Cl)c1cccc(C(=O)Cl)c1 | inactive |
| CC(=O)C1=C(C)[C@@H]2C[C@@]3(C1)[C@H](C)CC[C@H]3C2(C)C | inactive |
| C#CC(C)(CC)OC(=O)c1ccccc1C(=O)O (stereo unspecified) | inactive |
| CCCCOCCOC(=O)c1ccccc1C(=O)OCCOCCCC | inactive |
| O=C(O)CP(=O)(O)O | inactive |
| c1ccc2cc3c(ccc4ccccc43)cc2c1 | inactive |
| O=C(O)c1cn(-c2ccc(F)cc2)c2cc(N3CCNCC3)c(F)cc2c1=O | inactive |
| CC(=O)O[C@]1(C(C)=O)CC[C@H]2[C@@H]3C[C@H](C)C4=CC(=O)CC[C@]4(C)[C@H]3CC[C@@]21C | inactive |
| CCCN[C@H]1CCc2nc(N)sc2C1 | inactive |

Assay: qHTS assay to identify small molecule agonists of H2AX - cell viability counter screen (AID 1224847); further: nearly all actives have a fitted effect of over 30% in size
Details: CHO-K1 viability, CellTiter-Glo luminescence, 3 h; series mostly up to 154 µM
In short: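 For this counter screen, overnight-attached CHO-K1 cells received test compounds (15 concentrations, 0.76% DMSO final); 3 hr later at 37C, CellTiter-Glo reagent was added and luminescence recorded after 30 min at room temperature.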

| Compound | Potency |
| --- | --- |
| CCOc1ccccc1C(N)=O | inactive |
| C/C=C/c1ccc(OCC)c(O)c1 | inactive |
| Nc1nc(=S)c2[nH]cnc2[nH]1 | inactive |
| O=c1n(CC2CO2)c(=O)n(CC2CO2)c(=O)n1CC1CO1 (stereo unspecified) | inactive |
| CCc1ccc(C(c2ccc(CC)cc2)C(Cl)Cl)cc1 | 115 µM (active) |
| CCC[C@H](N[C@@H](C)C(=O)N1[C@H](C(=O)O)C[C@@H]2CCCC[C@@H]21)C(=O)OCC | inactive |
| O=C1Nc2ccccc2C1(c1ccc(O)cc1)c1ccc(O)cc1 | inactive |
| CC[C@]1(O)C[C@@H]2CN(CCc3c([nH]c4ccccc34)[C@@](C(=O)OC)(c3cc4c(cc3OC)N(C)[C@H]3[C@@](O)(C(=O)OC)[C@H](OC(C)=O)[C@]5(CC)C=CCN6CC[C@]43[C@@H]65)C2)C1 | inactive |
| CCCCCCC(O)CCCCCCCCCCC(=O)O (stereo unspecified) | inactive |
| CCN(CC)c1ccc2c(C)cc(=O)oc2c1 | inactive |
| NCCO | inactive |
| CC(=O)OCCOCCOCCOC(C)=O | inactive |
| O=C(O)c1cccc(C(=O)O)c1 | inactive |
| C=C(C)C1CC=C(C)C(OC(C)=O)C1 (stereo unspecified) | inactive |
| O=C(Oc1ccccc1)c1ccccc1O | inactive |
| CCC(=O)/C=C/C1C(C)=CCCC1(C)C (stereo unspecified) | inactive |
| CC(C)(C)NC(=O)[C@@H]1CN(Cc2cccnc2)CCN1C[C@@H](O)C[C@@H](Cc1ccccc1)C(=O)N[C@H]1c2ccccc2C[C@H]1O | inactive |
| COC(=O)/C=C/c1ccccc1 | inactive |
| CC(C)(C)NCC(O)c1cc(O)cc(O)c1 (stereo unspecified) | inactive |

| Compound | Potency |
| --- | --- |
| Cc1ccnc2c1NC(=O)c1cccnc1N2C1CC1 | inactive |
| NC(=Nc1ccccc1)Nc1ccccc1 | inactive |
| CC(=O)OCC1=C(C(=O)O)N2C(=O)[C@@H](NC(=O)Cc3cccs3)[C@H]2SC1 | inactive |
| COC(=O)c1cccc(C(=O)OC)c1 | inactive |
| Cc1cccc(O)c1C | inactive |
| CC(=O)Nc1ccc(C(=O)CCl)cc1 | inactive |
| OCCN1CCNCC1 | inactive |
| [Cl][In]([Cl])[Cl] | inactive |
| O | inactive |
| C=C(C)C(=O)O | inactive |
| O=C(Cl)c1cccc(C(=O)Cl)c1 | inactive |
| CC(=O)C1=C(C)[C@@H]2C[C@@]3(C1)[C@H](C)CC[C@H]3C2(C)C | inactive |
| C#CC(C)(CC)OC(=O)c1ccccc1C(=O)O (stereo unspecified) | inactive |
| CCCCOCCOC(=O)c1ccccc1C(=O)OCCOCCCC | inactive |
| O=C(O)CP(=O)(O)O | inactive |
| c1ccc2cc3c(ccc4ccccc43)cc2c1 | inactive |
| O=C(O)c1cn(-c2ccc(F)cc2)c2cc(N3CCNCC3)c(F)cc2c1=O | inactive |
| CC(=O)O[C@]1(C(C)=O)CC[C@H]2[C@@H]3C[C@H](C)C4=CC(=O)CC[C@]4(C)[C@H]3CC[C@@]21C | inactive |
| CCCN[C@H]1CCc2nc(N)sc2C1 | inactive |
